The text below walks through data of PubChem BioAssay (Tox21).

Each structure is given as a SMILES string. Results filed as inconclusive are left out. Unmarked numbers belong to inactive results. Active and inactive are the calls of the source. Calls come from the whole dose curve; as a rule, active = well fitted cell-killing curve with a large enough effect in the repeat runs; inconclusive = weak or mixed curves, or effect the other way; inactive = flat fitted curve, though single readings scatter.
% is set by controls: 0 for no effect and ±100 for the full control effect.

This assay can be described thus: qHTS assay to identify small molecule antagonists of the retinoid acid receptor (RAR) signaling pathway - cell viability counter screen (AID 1159551). Note: nearly all actives have a fitted effect of over 35% in size. Particulars: C3RL4 cells viability, ATP luminescence (CellTiter-Glo), 6 h; series mostly up to 92.4 µM. An excerpt: U.S. Tox21 Program National Center for Advancing Translational Sciences [NCATS] NIH Chemical Genomics Center [NCGC] U.S. Environmental Protection Agency [EPA] National Institutes of Environmental Health Sciences [NIEHS] National Toxicology Program [NTP] U.S. Food and Drug Administration [FDA] Tox21 Assay Overview: All-trans Retinoic acid (atRA) is the potent natural metabolite of retinol and plays an important role in normal embryonic development and maintenance of cellular phenotype in adult animals. atRA is the activating ligand for the retinoic acid receptors (RARs) which form heterodimers with retinoid X receptors (RXRs) on the retinoic acid response element (RARE). Through activation of the RAR/RXRs nuclear receptors, atRA regulates the transcription of a large number of protein-coding genes and regulatory RNAs. Intracellular levels of atRA are controlled by the retinol signaling pathway (RSP) that regulates the biosynthesis and catabolism of atRA to maintain physiological levels. Chemicals that interfere with the RSP can cause abnormal intracellular levels of atRA and therefore are potential developmental toxicants. To assess compounds for the potential adverse effect on embryonic development through interfering with retinol signaling, a cell-based RARE luciferase reporter gene assay was used. C3RL4 cell line (OARSA/CFSAN/FDA, Laurel, MD) was used to screen Tox21 10K compound library for identifying inhibitors of the RSP. Also cytotoxicity was assessed by determining the viability of cells based on the quantitation of ATP.
Tox21 Assay Protocol Summary: C3RL4 cells were seeded at 1,000/well in 4 uL of assay medium into white solid 1,536-well tissue culture plates (Greiner Bio-One North America Inc. Monroe, NC) using a Multidrop Combi (Thermo Scientific, Waltham, MA) dispenser. After incubation at 37 C and 5% CO2 for an overnight, 23 nL of compounds dissolved in DMSO, positive control or DMSO only were transferred by a Pintool station (Kalypsys, San Diego, CA). One ul of 1 uM (final concentration) of Retinol was added right after the compound addition by using a Flying Reagent Dispenser (FRD) (Aurora Discovery, San Diego, CA). After 6 hr incubation at 37 C and 5% CO2, 5 uL of CellTiter-Glo reagent (Promega Corporation, Madison, WI) was added to each assay plate using an FRD. Luminescence was quantified on a ViewLux plate reader (PerkinElmer, Waltham, MA) after 30 min incubation at room temperature.
Take `NC(=O)NC1N=C([O][Al])NC1=O` (stereo not given): the molecule was classed as inactive. Still for that read-out and setting: in the case of `CCCn1cc[n+](C)c1C` it was “inactive”; in that of `C[C@@H]1CCC[C@H](C)N1`, “inactive”; in that of `CCCCCCC#CC(=O)OC`, “inactive”. `CCCCS(=O)(=O)N[C@@H](Cc1ccc(OCCCCC2CCNCC2)cc1)C(=O)O`: the call was inactive. Regarding `CCCO[Si](OCCC)(OCCC)OCCC`, the outcome was inactive. The same measure, in the same setting: in the case of `CC1=CC(=O)[C@H]2C[C@@H]1C2(C)C` it was “inactive”; in that of `C1CCC2=NCCCN2CC1`, “inactive”; in that of `COc1cc(C)nc(-n2nc(C)cc2OC)n1`, “inactive”. As to `CC(=O)OCC(=O)[C@@]1(O)[C@H](C)C[C@H]2[C@@H]3CCC4=CC(=O)C=C[C@]4(C)[C@@]3(F)[C@@H](O)C[C@@]21C`, the call was inactive.

In the case of `CCOC(=O)C1=NOC(c2ccccc2)(c2ccccc2)C1`, the molecule was classed as inactive.

In the case of `CC(C)COC(=O)c1ccc(N)cc1`, the molecule was classed as inactive. Still for that read-out and setting: to `C=C(C)C(=O)OCCOCCOCCOCCOC(=O)C(=C)C` belongs “inactive”. On the same count and under the same terms, to `Clc1cc(Cl)c(Cl)nc1Cl` belongs “inactive”; to `O=C(O)Cc1csc(-c2ccc(Cl)cc2)n1`, “inactive”; to `CC[N+](CC)(CC)CCOc1cccc(OCC[N+](CC)(CC)CC)c1OCC[N+](CC)(CC)CC`, “inactive”.

As to `CC(C)(CCC(=O)O)C(=O)O`, the molecule was called inactive. Consider `CCCCCCCCCC[N+](C)(C)[O-]`, for which the result was inactive. The same measure, in the same setting: to `N[C@H](C(=O)O)[C@@H](O)c1ccc(O)c(O)c1` belongs “inactive”. With `CC(=O)c1ccccc1[N+](=O)[O-]`, the call was inactive. For `CC(=O)Nc1ccc(OCC(O)CNC(C)C)cc1` (stereo not given), the molecule was called inactive. Turning to `O=[N+]([O-])c1ccc(/C=N\O)o1`, the result was inactive. Take `CCCCCC(=O)OCCc1ccccc1`: the molecule was classed as inactive. Take `Cc1ccc(C(=O)c2ccccc2)cc1`: the molecule was classed as inactive.

On to `O=C(O)CCCC[P+](c1ccccc1)(c1ccccc1)c1ccccc1`, for which the call was inactive. Take `Cc1nc2ccc(CN(C)c3ccc(C(=O)N[C@@H](CCC(=O)O)C(=O)O)s3)cc2c(=O)[nH]1`: the outcome was inactive. On the same count and under the same terms, in the case of `Cc1coc2ccccc2c1=O` it was “inactive”; in that of `O=S(=O)(O)c1cccc2c(S(=O)(=O)O)cccc12`, “inactive”; in that of `CC(C)C(=O)OC(=O)C(C)C`, “inactive”.

Take `CC(C)c1ccc2ncccc2c1`: the molecule was called inactive. As to `CCOc1ccccc1OCC`, the outcome was inactive. `CC(COc1ccccc1)NN` (stereo not given): the call was inactive. Still for that read-out and setting: in the case of `COCCOCC(OC)OC` it was “inactive”; in that of `CC(C)=CCC/C(C)=C/C#N`, “inactive”; in that of `CN(C)C(=O)Oc1ccc[n+](C)c1`, “inactive”. For the molecule `Cc1ncc(COP(=O)(O)O)c(C=O)c1O`, the molecule was called inactive. Take `Cc1cc(C)c(N=Nc2c(O)c(S(=O)(=O)O)cc3cc(S(=O)(=O)O)ccc23)cc1C`: the activity change, negative = cytotoxicity is 0.446% [at 8.39 µM].

Consider `CC(C)CCCO`, for which the result was inactive. As to `CCCCCCCCCCCCCCC(=O)O`, the result was inactive.

With `C[N+](C)(CCOc1ccccc1)Cc1cccs1`, the molecule was called inactive.
